{"source": "PubChem BioAssay (Tox21)", "note": "Values joined by “and” are separate entries in the source; they are usually repeats but may differ in a detail not shown here. Equal entries are not always repeated. Records with an inconclusive call do not appear. Where a call stands in place of a potency, no number is given. More than one record can exist for a structure, and the calls need not agree. Active and inactive are the calls of the source. Calls follow the shape of the dose curve; as a rule, active = well fitted activation curve with a large enough effect in the repeat runs; inconclusive = weak or mixed curves; inactive = no such curve, though single readings can be large or run the other way. Potency is read from the fitted curve at half-maximal effect."}
{"molecular_target": "Nuclear receptor subfamily 1 group I member 2 (Homo sapiens) (UniProt O75469)", "sequence (O75469 whole entry, looked up)": "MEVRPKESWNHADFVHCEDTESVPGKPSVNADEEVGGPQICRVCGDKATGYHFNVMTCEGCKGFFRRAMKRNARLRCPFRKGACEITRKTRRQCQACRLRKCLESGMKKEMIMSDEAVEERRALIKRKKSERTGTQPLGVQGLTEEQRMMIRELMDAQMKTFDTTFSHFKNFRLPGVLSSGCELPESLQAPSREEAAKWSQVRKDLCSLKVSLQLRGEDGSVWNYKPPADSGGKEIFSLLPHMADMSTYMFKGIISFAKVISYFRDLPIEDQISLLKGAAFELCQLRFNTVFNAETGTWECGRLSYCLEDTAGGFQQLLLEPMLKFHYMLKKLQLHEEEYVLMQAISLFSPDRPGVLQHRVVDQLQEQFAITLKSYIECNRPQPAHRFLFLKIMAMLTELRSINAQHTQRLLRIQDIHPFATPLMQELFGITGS", "experiment": "Human pregnane X receptor (PXR) small molecule agonists, qHTS assay (AID 1346982); also: nearly all actives have a fitted effect of over 35% in size", "conditions": "PXR-Luc HepG2, CYP3A4 luciferase reporter, 24 h; series mostly up to 92.4 µM; activation: at the top concentration", "text": "National Center for Advancing Translational Sciences [NCATS]\nNIH Chemical Genomics Center [NCGC]\nU.S. Environmental Protection Agency [EPA]\nNational Institutes of Environmental Health Sciences [NIEHS]\nNational Toxicology Program [NTP]\nThe human pregnane X receptor (hPXR) regulates the expression of several drug metabolizing enzymes and induction of these proteins is a major mechanism for developing drug resistance in cancer. One such key enzyme catalyzing the drug metabolism is cytochrome P450 3A4 (CYP3A4). Changes in CYP3A4 expression affect drug metabolism, thereby reducing the therapeutic efficacy and altering toxicological response to a drug and which finally causes adverse drug interaction. To screen Tox21 libraries for compounds that activate hPXR-mediated CYP3A4 gene expression, PXR-Luc HepG2 cells were used.\nPXR-Luc HepG2 cells were dispensed at 2,000 per well in 5uL of assay medium containing 5% charcoal-stripped FBS into white solid bottom 1536-well plates (Corning Life Sciences, Corning, NY) using a Multidrop Combi (Thermo Scientific, Waltham, MA) dispenser. The assay plates were incubated at 37 C and 5% CO2 for 5hr, and then 23nL of compounds dissolved in DMSO and positive control were transferred using a Pintool station (Wako, San Diego, CA). The assay plates were incubated at 37C and 5% CO2 for 24hr. For luciferase read, 4uL of ONE-Glo reagent (Promega Corporation, Madison, WI) was added to each well of the assay plates using Flying Reagent Dispenser (FRD, Aurora Discovery, San Diego, CA) and incubated the assay plates at room temperature for 30min. The luminescence signal was quantified using a ViewLux plate reader (Perkin Elmer, Shelton, CT)."}
{"compound": "CCCN(CCC)N=O", "Potency": "inactive"}
{"compound": "CCN(CC)CCO", "Potency": "inactive"}
{"compound": "O=C(O)c1ccccn1", "Potency": "inactive"}
{"compound": "COCCl", "Potency": "56.6 µM (active) and inactive"}
{"compound": "[N-]=[N+]=[N-]", "Potency": "inactive"}
{"compound": "Nc1c(Cl)c(Cl)nc(C(=O)O)c1Cl", "Potency": "56.1 µM (active) and inactive"}
{"compound": "Cc1cc(Cl)ccc1O", "Potency": "inactive"}
{"compound": "O=c1n(Cl)c(=O)n(Cl)c(=O)n1Cl", "Potency": "inactive"}
{"compound": "CN(C)N=O", "Potency": "inactive"}
{"compound": "Clc1cccc(Cl)c1Cl", "Potency": "inactive"}
{"compound": "CCC12COCN1COC2", "Potency": "inactive"}
{"compound": "CC(=O)C=C(C)C", "Potency": "inactive"}
{"compound": "O=[N+]([O-])c1ccccc1", "Potency": "inactive"}
{"compound": "O=NN1CCCC1", "Potency": "inactive"}
{"compound": "CCNc1nc(NC(C)C)nc(SC)n1", "Potency": "54.8 µM (active) and 24.3 µM (active)"}
{"compound": "CCC[CH2][Sn]([Cl])([Cl])[Cl]", "Potency": "inactive"}
{"compound": "O=c1ccc(=O)[nH][nH]1", "Potency": "inactive"}
{"compound": "O=[N+]([O-])c1ccc([As](=O)(O)O)cc1", "Potency": "inactive"}
{"compound": "Nc1ccc(Br)cc1", "activation": "11.3% (inactive)"}
{"compound": "O=NN1CCCCCCC1", "Potency": "inactive"}
{"compound": "Cc1ccccc1O", "activation": "10.7% (inactive)"}
{"compound": "Cn1cc(-c2ccccc2)c(=O)c(-c2cccc(C(F)(F)F)c2)c1", "Potency": "29.9 µM (active) and 17.2 µM (active)"}
{"compound": "O=C1CCCN1", "Potency": "69.3 µM (active) and inactive"}
{"compound": "NCC(O)c1ccc(O)cc1", "note": "(stereo not given)", "Potency": "inactive"}
{"compound": "C[C@]12CC[C@H]3[C@@H](CC[C@@]45O[C@@H]4C(O)=C(C#N)C[C@]35C)[C@@H]1CC[C@@H]2O", "Potency": "inactive"}
{"compound": "Oc1ccccc1Cl", "Potency": "inactive"}
{"compound": "CC(C)=C[C@@H]1[C@@H](C(=O)OCc2coc(Cc3ccccc3)c2)C1(C)C", "Potency": "13.7 µM (active)"}
{"compound": "ClCCBr", "Potency": "inactive"}
{"compound": "CCOP(=S)(OCC)SCCSCC", "Potency": "inactive"}
{"compound": "CCN(CC)c1ccccc1", "Potency": "inactive"}
{"compound": "CC(C)C1(C)N=C(c2nc3ccccc3cc2C(=O)O)NC1=O", "note": "(stereo not given)", "Potency": "inactive"}
{"compound": "CCOC(=O)c1ccccc1C(=O)OCC", "Potency": "inactive"}
{"compound": "COP(N)(=O)SC", "note": "(stereo not given)", "Potency": "inactive"}
{"compound": "C1CN2CCN1CC2", "Potency": "inactive"}
{"compound": "CC(C)N1C(=O)c2ccccc2NS1(=O)=O", "Potency": "inactive"}
{"compound": "Nc1ccccc1C(=O)O", "Potency": "inactive"}
{"compound": "CC(C)OC(=O)Nc1cccc(Cl)c1", "Potency": "38 µM (active) and 48.6 µM (active)"}
{"compound": "C=C(C)CCl", "Potency": "inactive"}
{"compound": "c1ccc(OP(Oc2ccccc2)Oc2ccccc2)cc1", "Potency": "inactive"}
{"compound": "O=c1[nH]c2ccccc2c(=O)o1", "Potency": "inactive"}
